We go through 1 sequence from publication PMC7862700, “An all-to-all approach to the identification of sequence-specific readers for epigenetic DNA modifications on cytosine”.

Holding throughout (experiment): DAPPL (digital affinity profiling via proximity ligation, sequencing); 10 mM Tris-HCl pH 7.5, 50 mM NaCl, 1 mM DTT, 4% glycerol, room temperature, 30 min; GST-TFs on glutathione beads, 16-mer random dsDNA library, 0.1% formaldehyde crosslink after washing; high values mean tight binding
The target of one test is T1, FLI1 (Homo sapiens, UniProt Q01543 1-452).
T1 sequence: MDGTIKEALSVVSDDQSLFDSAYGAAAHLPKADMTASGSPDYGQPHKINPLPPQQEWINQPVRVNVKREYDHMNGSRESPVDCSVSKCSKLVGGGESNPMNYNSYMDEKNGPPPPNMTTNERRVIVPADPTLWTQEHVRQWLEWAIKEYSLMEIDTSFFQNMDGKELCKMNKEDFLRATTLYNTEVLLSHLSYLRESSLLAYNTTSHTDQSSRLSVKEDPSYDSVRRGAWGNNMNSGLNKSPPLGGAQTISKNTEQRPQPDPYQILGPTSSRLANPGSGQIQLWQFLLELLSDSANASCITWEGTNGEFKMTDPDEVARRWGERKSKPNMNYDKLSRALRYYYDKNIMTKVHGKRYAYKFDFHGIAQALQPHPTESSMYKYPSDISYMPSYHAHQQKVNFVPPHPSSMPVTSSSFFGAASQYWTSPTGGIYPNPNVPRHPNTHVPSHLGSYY
Conditions: protein: recombinant; tags: N-terminal GST; dsDNA, one strand shown. In short, it runs like this:
(§1)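 Sequencing on an Illumina NextSeq500 followed washing, crosslinking with 0.1% formaldehyde, proximity ligation (BsaI/T4 ligase, 1 h, 37 °C) and PCR amplification of pools that had been incubated for 30 min at room temperature with 200 nmole of a random double-stranded 16-mer DNA library in Tris/NaCl/DTT/glycerol buffer. Each pool held DNA-barcoded human transcription factors, expressed in yeast as GST fusions and captured on glutathione beads, plus a tag-only sample. Binding signal is a hexamer's read frequency for a factor divided by its frequency in the tag-only sample.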

A further test has as its target T2, ELK1 (Homo sapiens, UniProt P19419 1-428).
T2 sequence: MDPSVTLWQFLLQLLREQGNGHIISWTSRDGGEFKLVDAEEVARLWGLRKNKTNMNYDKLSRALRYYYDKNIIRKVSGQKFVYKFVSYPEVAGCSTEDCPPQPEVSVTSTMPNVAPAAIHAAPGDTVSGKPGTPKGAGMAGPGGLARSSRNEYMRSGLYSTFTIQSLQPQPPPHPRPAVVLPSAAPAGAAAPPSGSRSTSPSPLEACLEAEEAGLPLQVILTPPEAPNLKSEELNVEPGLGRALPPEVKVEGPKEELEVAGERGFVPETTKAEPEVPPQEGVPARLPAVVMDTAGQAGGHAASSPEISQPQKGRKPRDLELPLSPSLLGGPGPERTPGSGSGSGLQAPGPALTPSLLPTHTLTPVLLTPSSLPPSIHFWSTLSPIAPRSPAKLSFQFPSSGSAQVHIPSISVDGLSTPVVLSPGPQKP
Conditions: protein: recombinant; tags: N-terminal GST; dsDNA, one strand shown. In short, it runs like this:
as §1

The target of a further test is T3, GABPA (Homo sapiens, UniProt Q06546 1-454).
T3 sequence: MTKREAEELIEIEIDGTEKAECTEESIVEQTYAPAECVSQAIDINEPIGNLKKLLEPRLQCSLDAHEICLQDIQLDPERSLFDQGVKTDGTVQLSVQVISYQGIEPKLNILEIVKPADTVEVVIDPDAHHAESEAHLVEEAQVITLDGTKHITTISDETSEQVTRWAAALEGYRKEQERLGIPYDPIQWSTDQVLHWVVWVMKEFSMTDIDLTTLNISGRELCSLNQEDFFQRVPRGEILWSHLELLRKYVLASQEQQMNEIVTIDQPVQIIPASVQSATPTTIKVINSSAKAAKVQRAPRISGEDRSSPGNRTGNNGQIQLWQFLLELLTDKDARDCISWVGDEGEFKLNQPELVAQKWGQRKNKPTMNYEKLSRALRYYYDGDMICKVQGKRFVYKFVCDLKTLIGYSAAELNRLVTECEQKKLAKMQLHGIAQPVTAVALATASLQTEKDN
The conditions noted are these: protein: recombinant; tags: N-terminal GST; dsDNA, one strand shown. In short, it runs like this:
as §1

A further test has as its target T4, ERG (Homo sapiens, UniProt P11308 1-479).
T4 sequence: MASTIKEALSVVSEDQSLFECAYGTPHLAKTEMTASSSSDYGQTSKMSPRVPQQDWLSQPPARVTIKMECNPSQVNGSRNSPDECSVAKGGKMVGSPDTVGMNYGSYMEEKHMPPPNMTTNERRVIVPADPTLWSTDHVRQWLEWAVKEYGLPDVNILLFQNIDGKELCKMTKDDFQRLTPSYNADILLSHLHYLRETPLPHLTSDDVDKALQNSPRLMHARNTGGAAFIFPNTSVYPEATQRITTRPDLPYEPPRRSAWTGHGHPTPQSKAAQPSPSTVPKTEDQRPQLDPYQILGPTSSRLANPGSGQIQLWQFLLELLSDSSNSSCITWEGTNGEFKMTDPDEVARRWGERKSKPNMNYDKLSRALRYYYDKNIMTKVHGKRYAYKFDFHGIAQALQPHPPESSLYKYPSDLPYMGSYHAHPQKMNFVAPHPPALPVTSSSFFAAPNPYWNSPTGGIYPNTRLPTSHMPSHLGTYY
The conditions noted are these: protein: recombinant; tags: N-terminal GST; dsDNA, one strand shown. The procedure, abridged: as §1

A further test addresses ELF1 (Homo sapiens, UniProt P32519 1-619). Conditions: protein: recombinant; tags: N-terminal GST; dsDNA, one strand shown. The procedure, abridged:
as §1

For another test, the target named is T5, EHF (Homo sapiens, UniProt Q9NZC4 1-300).
T5 sequence: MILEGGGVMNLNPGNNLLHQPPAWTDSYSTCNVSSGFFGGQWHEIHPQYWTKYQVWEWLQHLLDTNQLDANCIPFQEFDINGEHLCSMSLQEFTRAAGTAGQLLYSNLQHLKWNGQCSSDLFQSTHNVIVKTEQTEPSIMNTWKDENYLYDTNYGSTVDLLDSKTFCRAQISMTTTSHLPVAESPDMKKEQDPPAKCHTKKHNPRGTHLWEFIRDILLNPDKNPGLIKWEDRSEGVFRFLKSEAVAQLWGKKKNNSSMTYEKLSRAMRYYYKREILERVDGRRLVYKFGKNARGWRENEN
The conditions noted are these: protein: recombinant; tags: N-terminal GST; dsDNA, one strand shown. The procedure, abridged: as §1

A further test addresses SPI1 (Homo sapiens, UniProt P17947 1-270). The conditions noted are these: protein: recombinant; tags: N-terminal GST; dsDNA, one strand shown. In short, it runs like this:
as §1

For another test, the target named is SPIB (Homo sapiens, UniProt Q01892 1-262). Conditions: protein: recombinant; tags: N-terminal GST; dsDNA, one strand shown. The procedure, abridged:
as §1

A further test has as its target T6, FEV (Homo sapiens, UniProt Q99581 1-238).
T6 sequence: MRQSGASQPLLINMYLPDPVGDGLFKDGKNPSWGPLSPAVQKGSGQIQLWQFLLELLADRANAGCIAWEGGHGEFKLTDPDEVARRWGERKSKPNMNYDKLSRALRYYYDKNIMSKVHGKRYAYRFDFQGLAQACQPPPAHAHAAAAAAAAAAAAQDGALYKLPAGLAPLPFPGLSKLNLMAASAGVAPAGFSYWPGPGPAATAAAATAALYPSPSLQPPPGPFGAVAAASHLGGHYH
The conditions noted are these: protein: recombinant; tags: N-terminal GST; dsDNA, one strand shown. In short, it runs like this: as §1

The next test concerns the target ETV5 (Homo sapiens, UniProt P41161 1-510). Conditions: protein: recombinant; tags: N-terminal GST; dsDNA, one strand shown. In short, it runs like this: as §1
The next test concerns the target HSF1 (Homo sapiens, UniProt Q00613 1-529). Conditions: protein: recombinant; tags: N-terminal GST; chain copies: 3; dsDNA, one strand shown. The procedure, abridged:
as §1

A further test concerns the target T7, SPIC (Homo sapiens, UniProt Q8N5J4 1-248).
T7 sequence: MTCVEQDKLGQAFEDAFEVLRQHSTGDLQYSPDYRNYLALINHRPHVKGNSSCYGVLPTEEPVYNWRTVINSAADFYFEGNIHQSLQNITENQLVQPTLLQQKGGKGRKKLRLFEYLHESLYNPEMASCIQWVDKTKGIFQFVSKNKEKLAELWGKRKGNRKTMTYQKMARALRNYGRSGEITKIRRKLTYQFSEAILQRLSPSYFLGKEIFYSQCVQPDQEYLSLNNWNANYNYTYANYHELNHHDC
Conditions: protein: recombinant; tags: N-terminal GST; dsDNA, one strand shown. The procedure, abridged:
as §1

In the next test the target is ELF4 (Homo sapiens, UniProt Q99607 1-663). The conditions noted are these: protein: recombinant; tags: N-terminal GST; dsDNA, one strand shown. In short, it runs like this:
as §1

The target of the next test is T8, ELK4 (Homo sapiens, UniProt P28324-2 1-405).
T8 sequence: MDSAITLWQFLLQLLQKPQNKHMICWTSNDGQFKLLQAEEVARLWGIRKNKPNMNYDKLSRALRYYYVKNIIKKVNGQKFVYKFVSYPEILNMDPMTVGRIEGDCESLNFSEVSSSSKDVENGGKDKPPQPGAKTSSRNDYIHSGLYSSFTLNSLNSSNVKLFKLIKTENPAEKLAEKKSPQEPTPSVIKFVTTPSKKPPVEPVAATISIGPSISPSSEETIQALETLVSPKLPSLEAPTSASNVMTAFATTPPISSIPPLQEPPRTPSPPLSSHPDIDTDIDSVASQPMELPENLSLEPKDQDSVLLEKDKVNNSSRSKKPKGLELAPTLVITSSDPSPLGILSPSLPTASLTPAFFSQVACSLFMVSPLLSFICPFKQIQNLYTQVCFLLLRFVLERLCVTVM
The conditions noted are these: protein: recombinant; tags: N-terminal GST; dsDNA, one strand shown. In short, it runs like this: as §1

In another test the target is T9, ETV2 (Homo sapiens, UniProt O00321 1-342).
T9 sequence: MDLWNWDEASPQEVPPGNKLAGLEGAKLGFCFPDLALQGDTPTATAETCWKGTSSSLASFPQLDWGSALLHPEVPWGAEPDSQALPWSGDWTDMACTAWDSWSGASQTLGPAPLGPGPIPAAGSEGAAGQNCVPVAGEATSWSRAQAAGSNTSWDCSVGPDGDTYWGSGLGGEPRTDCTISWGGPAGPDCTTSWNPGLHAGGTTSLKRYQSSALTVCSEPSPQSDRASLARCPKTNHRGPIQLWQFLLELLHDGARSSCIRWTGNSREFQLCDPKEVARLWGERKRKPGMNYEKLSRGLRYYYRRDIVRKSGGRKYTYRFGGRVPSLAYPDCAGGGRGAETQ
The conditions noted are these: protein: recombinant; tags: N-terminal GST; dsDNA, one strand shown. In short, it runs like this:
as §1

Another test deals with T10, ELF3 (Homo sapiens, UniProt P78545 1-371).
T10 sequence: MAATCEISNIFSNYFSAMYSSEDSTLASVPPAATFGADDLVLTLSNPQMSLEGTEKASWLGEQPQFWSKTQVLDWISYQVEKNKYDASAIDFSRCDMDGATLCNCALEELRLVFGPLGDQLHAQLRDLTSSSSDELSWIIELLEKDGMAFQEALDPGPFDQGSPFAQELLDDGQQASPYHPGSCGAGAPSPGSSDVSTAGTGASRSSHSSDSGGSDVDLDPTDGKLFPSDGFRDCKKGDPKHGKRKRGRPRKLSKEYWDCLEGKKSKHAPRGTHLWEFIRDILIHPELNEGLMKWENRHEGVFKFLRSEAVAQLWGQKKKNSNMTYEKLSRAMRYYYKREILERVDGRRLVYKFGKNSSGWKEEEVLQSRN
Conditions: protein: recombinant; tags: N-terminal GST; dsDNA, one strand shown. The procedure, abridged: as §1

The target in a further test is CRX (Homo sapiens, UniProt O43186 1-299). Conditions: protein: recombinant; tags: N-terminal GST; dsDNA, one strand shown. In short, it runs like this: as §1
Chain of CRX (O43186 whole entry): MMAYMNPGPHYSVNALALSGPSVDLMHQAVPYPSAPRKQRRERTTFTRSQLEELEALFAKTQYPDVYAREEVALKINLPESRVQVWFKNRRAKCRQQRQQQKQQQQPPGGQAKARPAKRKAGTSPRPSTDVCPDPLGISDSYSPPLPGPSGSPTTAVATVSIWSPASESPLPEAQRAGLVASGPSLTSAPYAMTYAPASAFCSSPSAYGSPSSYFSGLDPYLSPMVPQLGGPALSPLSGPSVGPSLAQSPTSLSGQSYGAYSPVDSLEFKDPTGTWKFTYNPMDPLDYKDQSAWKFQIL

Chain of ETV5 (P41161 whole entry): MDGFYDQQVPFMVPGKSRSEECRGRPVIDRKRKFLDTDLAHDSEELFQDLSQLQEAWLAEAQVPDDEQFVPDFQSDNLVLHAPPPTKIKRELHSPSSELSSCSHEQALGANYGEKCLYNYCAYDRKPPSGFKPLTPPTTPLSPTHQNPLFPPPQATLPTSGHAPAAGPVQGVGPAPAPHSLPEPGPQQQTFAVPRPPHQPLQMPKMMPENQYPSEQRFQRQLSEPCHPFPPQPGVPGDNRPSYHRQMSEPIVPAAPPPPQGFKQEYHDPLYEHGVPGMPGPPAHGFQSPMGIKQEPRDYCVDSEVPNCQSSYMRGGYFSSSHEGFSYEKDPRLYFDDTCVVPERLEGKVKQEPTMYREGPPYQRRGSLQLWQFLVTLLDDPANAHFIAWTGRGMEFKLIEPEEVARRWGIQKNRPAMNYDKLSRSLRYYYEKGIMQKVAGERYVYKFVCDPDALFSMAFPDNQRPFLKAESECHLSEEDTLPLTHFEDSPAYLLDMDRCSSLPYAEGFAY
Chain of SPIB (Q01892 whole entry): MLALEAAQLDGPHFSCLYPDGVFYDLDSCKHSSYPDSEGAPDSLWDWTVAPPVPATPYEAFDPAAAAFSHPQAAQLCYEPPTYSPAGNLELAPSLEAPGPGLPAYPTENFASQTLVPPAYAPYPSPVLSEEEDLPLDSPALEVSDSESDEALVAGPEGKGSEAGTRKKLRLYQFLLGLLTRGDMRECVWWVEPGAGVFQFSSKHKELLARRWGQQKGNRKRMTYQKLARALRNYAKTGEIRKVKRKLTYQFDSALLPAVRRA
Chain of ELF1 (P32519 whole entry): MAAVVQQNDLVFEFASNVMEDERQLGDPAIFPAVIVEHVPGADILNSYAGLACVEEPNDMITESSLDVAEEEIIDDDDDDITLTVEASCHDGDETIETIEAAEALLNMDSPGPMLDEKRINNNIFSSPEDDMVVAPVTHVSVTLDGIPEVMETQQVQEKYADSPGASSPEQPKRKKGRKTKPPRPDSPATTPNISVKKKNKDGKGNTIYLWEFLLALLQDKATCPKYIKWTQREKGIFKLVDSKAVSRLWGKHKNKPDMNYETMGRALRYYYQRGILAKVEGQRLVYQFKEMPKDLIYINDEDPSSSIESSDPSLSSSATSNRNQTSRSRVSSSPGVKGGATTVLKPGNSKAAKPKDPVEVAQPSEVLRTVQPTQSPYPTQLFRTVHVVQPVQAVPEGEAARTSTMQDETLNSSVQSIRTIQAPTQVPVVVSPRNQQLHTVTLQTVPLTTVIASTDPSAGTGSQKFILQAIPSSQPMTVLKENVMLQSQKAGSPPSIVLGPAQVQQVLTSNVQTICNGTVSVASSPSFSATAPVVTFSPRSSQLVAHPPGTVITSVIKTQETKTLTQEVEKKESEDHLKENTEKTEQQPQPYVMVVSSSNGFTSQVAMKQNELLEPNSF
Chain of ELF4 (Q99607 whole entry): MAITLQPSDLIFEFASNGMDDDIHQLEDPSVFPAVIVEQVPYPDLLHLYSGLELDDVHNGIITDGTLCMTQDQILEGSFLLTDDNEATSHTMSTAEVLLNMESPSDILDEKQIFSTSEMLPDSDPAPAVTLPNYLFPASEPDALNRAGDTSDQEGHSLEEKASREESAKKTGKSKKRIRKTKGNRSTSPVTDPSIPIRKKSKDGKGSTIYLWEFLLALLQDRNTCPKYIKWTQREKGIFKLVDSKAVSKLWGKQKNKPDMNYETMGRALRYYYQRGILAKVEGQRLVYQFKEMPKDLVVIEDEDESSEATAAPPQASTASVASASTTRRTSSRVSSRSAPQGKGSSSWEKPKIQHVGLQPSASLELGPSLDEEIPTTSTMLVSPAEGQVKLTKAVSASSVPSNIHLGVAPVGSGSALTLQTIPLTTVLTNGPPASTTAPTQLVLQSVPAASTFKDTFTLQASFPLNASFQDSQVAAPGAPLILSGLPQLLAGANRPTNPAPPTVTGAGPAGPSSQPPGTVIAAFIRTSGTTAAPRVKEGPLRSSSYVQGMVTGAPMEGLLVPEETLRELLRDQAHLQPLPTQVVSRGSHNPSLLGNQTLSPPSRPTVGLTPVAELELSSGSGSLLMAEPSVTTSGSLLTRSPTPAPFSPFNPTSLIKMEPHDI
Chain of HSF1 (Q00613 whole entry): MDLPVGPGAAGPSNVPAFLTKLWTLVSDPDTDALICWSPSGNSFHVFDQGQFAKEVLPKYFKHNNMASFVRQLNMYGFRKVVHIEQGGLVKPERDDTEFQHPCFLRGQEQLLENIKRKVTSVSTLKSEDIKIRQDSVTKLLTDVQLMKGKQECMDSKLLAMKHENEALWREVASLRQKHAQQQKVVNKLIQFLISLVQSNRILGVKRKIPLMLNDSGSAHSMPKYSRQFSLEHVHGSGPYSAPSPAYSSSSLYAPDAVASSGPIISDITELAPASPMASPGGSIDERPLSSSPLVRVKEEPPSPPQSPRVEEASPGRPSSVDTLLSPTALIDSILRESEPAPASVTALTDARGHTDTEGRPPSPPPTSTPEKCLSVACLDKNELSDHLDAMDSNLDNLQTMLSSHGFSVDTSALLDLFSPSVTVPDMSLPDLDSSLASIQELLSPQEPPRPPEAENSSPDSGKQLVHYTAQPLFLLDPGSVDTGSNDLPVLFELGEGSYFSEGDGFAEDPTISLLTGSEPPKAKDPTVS

Turning to CCCCGA, the binding signal with FLI1 is 1.23 fold enrichment (6-mer frequency, TF over GST control); in the test with ELK1 it was 1.2 fold enrichment (6-mer frequency, TF over GST control); in the test with GABPA, 1.21 fold enrichment (6-mer frequency, TF over GST control); with ERG, 1.16 fold enrichment (6-mer frequency, TF over GST control); in the test with ELF1, 1.16 fold enrichment (6-mer frequency, TF over GST control); in the test with EHF, 1.14 fold enrichment (6-mer frequency, TF over GST control). The binding signal with SPI1 was 1.15 fold enrichment (6-mer frequency, TF over GST control); with SPIB, 1.23 fold enrichment (6-mer frequency, TF over GST control); in the test with FEV it was 1.18 fold enrichment (6-mer frequency, TF over GST control); with ETV5, 1.14 fold enrichment (6-mer frequency, TF over GST control); in the test with HSF1, 1.28 fold enrichment (6-mer frequency, TF over GST control); in the test with SPIC, 1.14 fold enrichment (6-mer frequency, TF over GST control). The binding signal with ELF4 was 1.29 fold enrichment (6-mer frequency, TF over GST control); in the test with ELK4, 1.15 fold enrichment (6-mer frequency, TF over GST control); in the test with ETV2, 1.24 fold enrichment (6-mer frequency, TF over GST control); with ELF3, 1.35 fold enrichment (6-mer frequency, TF over GST control); with CRX, 1.14 fold enrichment (6-mer frequency, TF over GST control).
